# ChEMBL document CHEMBL1157539, “Thousands of chemical starting points for antimalarial lead identification” (Nature, 2010)
# Tested on: Plasmodium falciparum
# Assay: GSK_TCMDC: Inhibition of Plasmodium falciparum 3D7 in whole red blood cells, using parasite LDH activity as an index of growth. Test compounds present at 2uM
# Format: functional
row,SMILES,Inhibition [%]
1,CCC(C(=O)Nc1cc(=O)[nH]c2nc(-c3ccco3)nn12)c1ccccc1 (stereo not drawn),87
2,Cc1[nH]c(C)c(-c2ccc(-c3ccc(C(F)F)cc3)nc2)c(=O)c1Cl,97
3,Cc1cc(N2CCN(C)CC2)nc2ccc(NC(=O)c3cccc(N(C)C)c3)cc12,85

# Tested on: Plasmodium falciparum
# Assay: GSK_TCMDC: Inhibition of Plasmodium falciparum Dd2 in whole red blood cells, using parasite LDH activity as an index of growth. Test compounds present at 2uM
# Format: functional
row,SMILES,Inhibition [%]
1,FC(F)(F)c1ccc2[nH]c(-c3ccc(-c4ccc(CNCC5CCCO5)cc4)s3)nc2c1.O=C(O)C(F)(F)F (stereo not drawn),98
2,CCc1nc2nc(C)cc(Nc3ccc(F)c(Cl)c3)n2n1,77
3,Br.Oc1ccc(CCNCCCCCCNCCc2ccc(Br)cc2)cc1O,5
4,O=C(/C=C/c1ccc(Cl)c(Cl)c1)N1CCC(NCc2c[nH]c3ccccc23)CC1,4
5,COc1ccc(CNC2CCN(C)CC2)cc1-c1ccc(S(=O)(=O)NCc2ccccc2)c(F)c1.O=C(O)C(F)(F)F,97
6,O=C(Nc1ccc(C(F)(F)F)cc1)c1cccc(S(=O)(=O)NC2CCN(Cc3ccccc3)C2)c1.O=C(O)C(F)(F)F (stereo not drawn),0
7,Cc1cc(C)cc(OCC(O)CN(Cc2cc(Cl)cc(Cl)c2)C(=O)Nc2ccccc2Cl)c1 (stereo not drawn),37
8,C=CCOC(=O)N1CCC(CNCc2cccc(-c3ccc(-c4nc5cc(C(F)(F)F)ccc5[nH]4)cc3)c2)C1.O=C(O)C(F)(F)F (stereo not drawn),96
9,CC(=O)N(C)c1cccc(C(=O)Nc2cccc(-c3cccc(-c4nc5cccc(C)c5[nH]4)c3)c2)c1,41
10,Cn1cc(C(=O)Nc2cccc(-c3cccc(-c4nc5cc(F)ccc5[nH]4)c3)c2)n(C)c1=O,50
